Test results: PubChem BioAssay AID1159580 (chemical genetic matrix, 2015)
About 2,000 (36%) of roughly 5,500 compounds were called active. About 18% were inconclusive and are not listed. Rule as the data show it: active = normalized growth mostly below about 0.91 (no sharp cut-off); inconclusive = no clear call, values can overlap the other calls; inactive = mostly above about 0.92. This is one part of the list.

Assay: chemical genetic growth profiling, strain panel (AID 1159580);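 also: tested at 20 µM; growth read once vehicle control cultures reached saturation at 30 °C; 1 = growth at the plate median or of vehicle wells; lower values mean less growth of the strain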
Settings: growth OD

Measured: normalized growth

CC(N)Cc1ccc(O)cc1 (stereo unspecified)
inactive: S. cerevisiae deletion strains, locus YAL013W, strain DEP1, stronger effect = lower value 1.01 | S. cerevisiae deletion strains, locus YBR021W, strain FUR4, stronger effect = lower value 1.04 | S. cerevisiae deletion strains, locus YBR229C, strain ROT2, stronger effect = lower value 1.01 | S. cerevisiae deletion strains, locus YCL029C, strain bik1, stronger effect = lower value 1.02 | S. cerevisiae deletion strains, locus YDL035C, strain GPR1, stronger effect = lower value 1.02 | S. cerevisiae deletion strains, locus YDL074C, strain BRE1, stronger effect = lower value 1 | S. cerevisiae deletion strains, locus YDL101C, strain DUN1, stronger effect = lower value 1.02 | S. cerevisiae deletion strains, locus YDL134C, strain PPH21, stronger effect = lower value 1.01 | S. cerevisiae deletion strains, locus YDL185W, strain tfp1, stronger effect = lower value 1.01 | S. cerevisiae deletion strains, locus YDL192W, strain arf1, stronger effect = lower value 1.03 | S. cerevisiae deletion strains, locus YDR101C, strain arx1, stronger effect = lower value 1.01 | S. cerevisiae deletion strains, locus YDR150W, strain NUM1, stronger effect = lower value 1.01 | S. cerevisiae deletion strains, locus YDR162C, strain NBP2, stronger effect = lower value 1 | S. cerevisiae deletion strains, locus YDR318W, strain mcm21, stronger effect = lower value 1.03 | S. cerevisiae deletion strains, locus YDR388W, stronger effect = lower value 1.02 | S. cerevisiae deletion strains, locus YDR502C, strain sam2, stronger effect = lower value 1.01 | S. cerevisiae deletion strains, locus YEL061C, strain CIN8, stronger effect = lower value 1.02 | S. cerevisiae deletion strains, locus YER110C, stronger effect = lower value 1.02 | S. cerevisiae deletion strains, locus YER155C, strain BEM2, stronger effect = lower value 1 | S. cerevisiae deletion strains, locus YER167W, strain BCK2, stronger effect = lower value 1.03 | S. cerevisiae deletion strains, locus YGL078C, strain dbp3, stronger effect = lower value 1.02 | S. cerevisiae deletion strains, locus YGL086W, strain mad1, stronger effect = lower value 1.02 | S. cerevisiae deletion strains, locus YGL248W, strain PDE1, stronger effect = lower value 1.02 | S. cerevisiae deletion strains, locus YGR078C, strain PAC10, stronger effect = lower value 1.01 | S. cerevisiae deletion strains, locus YGR135W, strain pre9, stronger effect = lower value 1 | S. cerevisiae deletion strains, locus YGR229C, strain SMI1, stronger effect = lower value 1.01 | S. cerevisiae deletion strains, locus YGR252W, strain gcn5, stronger effect = lower value 1.04 | S. cerevisiae deletion strains, locus YHR030C, strain SLT2, stronger effect = lower value 1.01 | S. cerevisiae deletion strains, locus YHR079C, strain IRE1 (second series), stronger effect = lower value 1.03 | S. cerevisiae deletion strains, locus YHR094C, strain hxt1, stronger effect = lower value 1.01 | S. cerevisiae deletion strains, locus YHR129C, strain ARP1, stronger effect = lower value 1.03 | S. cerevisiae deletion strains, locus YHR200W, strain rpn10, stronger effect = lower value 1.01 | S. cerevisiae deletion strains, locus YIL066C, strain RNR3, stronger effect = lower value 1.01 | S. cerevisiae deletion strains, locus YIL073C, strain SPO22, stronger effect = lower value 1.07 | S. cerevisiae deletion strains, locus YIL125W, strain kgd1, stronger effect = lower value 1.02 | S. cerevisiae deletion strains, locus YIR030C, strain dcg1, stronger effect = lower value 1.02 | S. cerevisiae deletion strains, locus YJL095W, strain BCK1, stronger effect = lower value 1.02 | S. cerevisiae deletion strains, locus YJL134W, strain LCB3, stronger effect = lower value 1.01 | S. cerevisiae deletion strains, locus YJL168C, strain set2, stronger effect = lower value 1.01 | S. cerevisiae deletion strains, locus YJL187C, strain SWE1 (second series), stronger effect = lower value 1.02 | S. cerevisiae deletion strains, locus YJR043C, strain POL32, stronger effect = lower value 1.06 | S. cerevisiae deletion strains, locus YJR075W, strain HOC1, stronger effect = lower value 1.02 | S. cerevisiae deletion strains, locus YKL009W, strain mrt4, stronger effect = lower value 1.04 | S. cerevisiae deletion strains, locus YKL068W, stronger effect = lower value 1.01 | S. cerevisiae deletion strains, locus YKL085W, strain MDH1 (second series), stronger effect = lower value 1.02 | S. cerevisiae deletion strains, locus YKL085W, strain MDH1, stronger effect = lower value 1.02 | S. cerevisiae deletion strains, locus YKL190W, strain CNB1, stronger effect = lower value 1.01 | S. cerevisiae deletion strains, locus YKR001C, strain vps1, stronger effect = lower value 1.04 | S. cerevisiae deletion strains, locus YLR039C, strain RIC1, stronger effect = lower value 1.05 | S. cerevisiae deletion strains, locus YLR058C, strain SHM2, stronger effect = lower value 1.02 | S. cerevisiae deletion strains, locus YLR102C, strain apc9, stronger effect = lower value 1.02 | S. cerevisiae deletion strains, locus YLR262C, strain YPT6, stronger effect = lower value 1.01 | S. cerevisiae deletion strains, locus YLR268W, strain sec22, stronger effect = lower value 1.01 | S. cerevisiae deletion strains, locus YLR330W, strain CHS5, stronger effect = lower value 1.01 | S. cerevisiae deletion strains, locus YLR342W, strain FKS1 (second series), stronger effect = lower value 1.08 | S. cerevisiae deletion strains, locus YLR371W, strain rom2, stronger effect = lower value 1.02 | S. cerevisiae deletion strains, locus YLR418C, strain cdc73, stronger effect = lower value 0.995 | S. cerevisiae deletion strains, locus YML016C, strain PPZ1, stronger effect = lower value 1.02 | S. cerevisiae deletion strains, locus YML032C, strain rad52, stronger effect = lower value 1.04 | S. cerevisiae deletion strains, locus YML124C, strain tub3, stronger effect = lower value 1.01 | S. cerevisiae deletion strains, locus YMR078C, strain ctf18, stronger effect = lower value 1.03 | S. cerevisiae deletion strains, locus YMR223W, strain ubp8, stronger effect = lower value 1.03 | S. cerevisiae deletion strains, locus YMR263W, strain SAP30, stronger effect = lower value 1.01 | S. cerevisiae deletion strains, locus YMR307W, strain GAS1, stronger effect = lower value 1.08 | S. cerevisiae deletion strains, locus YNL067W, strain RPL9B, stronger effect = lower value 1.01 | S. cerevisiae deletion strains, locus YNL128W, strain TEP1, stronger effect = lower value 0.99 | S. cerevisiae deletion strains, locus YNL153C, strain GIM3, stronger effect = lower value 1.01 | S. cerevisiae deletion strains, locus YNL233W, strain BNI4, stronger effect = lower value 1.02 | S. cerevisiae deletion strains, locus YNL250W, strain rad50, stronger effect = lower value 1.01 | S. cerevisiae deletion strains, locus YNL271C, strain bni1, stronger effect = lower value 1.02 | S. cerevisiae deletion strains, locus YNL298W, strain CLA4, stronger effect = lower value 1.03 | S. cerevisiae deletion strains, locus YNL307C, strain MCK1, stronger effect = lower value 1.03 | S. cerevisiae deletion strains, locus YNL322C, strain KRE1, stronger effect = lower value 1.01 | S. cerevisiae deletion strains, locus YNR052C, strain pop2, stronger effect = lower value 1.01 | S. cerevisiae deletion strains, locus YOL006C, strain TOP1, stronger effect = lower value 1.07 | S. cerevisiae deletion strains, locus YOL012C, strain htz1 1.46 | S. cerevisiae deletion strains, locus YOL147C, strain pex11, stronger effect = lower value 1.02 | S. cerevisiae deletion strains, locus YOR061W, strain CKA2, stronger effect = lower value 1.01 | S. cerevisiae deletion strains, locus YOR069W, strain VPS5, stronger effect = lower value 1.02 | S. cerevisiae deletion strains, locus YOR136W, strain idh2, stronger effect = lower value 1.01 | S. cerevisiae deletion strains, locus YOR144C, strain elg1, stronger effect = lower value 1.01 | S. cerevisiae deletion strains, locus YOR184W, strain ser1, stronger effect = lower value 1.04 | S. cerevisiae deletion strains, locus YOR316C, strain cot1, stronger effect = lower value 1.02 | S. cerevisiae deletion strains, locus YPL055C, strain LGE1, stronger effect = lower value 0.982 | S. cerevisiae deletion strains, locus YPL241C, strain CIN2, stronger effect = lower value 1.01 | S. cerevisiae deletion strains, locus YPR119W, strain clb2, stronger effect = lower value 1.01 | S. cerevisiae deletion strains, locus YPR141C, strain kar3, stronger effect = lower value 1.02 | S. cerevisiae deletion strains, locus YPR163C, strain tif3, stronger effect = lower value 1.02 | S. cerevisiae deletion strains, locus YPR167C, strain met16, stronger effect = lower value 1.02 | S. cerevisiae deletion strains, strain wtn01, stronger effect = lower value 1.01 | S. cerevisiae strains, strain wild type, stronger effect = lower value 1.01
